Screening results as filed in PubChem BioAssay.
PRMT1 inh = PRMT1 (human) inhibition, primary screen; hit rate 1.3% among 370,000; recombinant PRMT1, activity-based probe fluorescence polarization; inhibition, % at 2.79 µM;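 active = inhibition above about 21% made by adding two undisclosed values, limit read from the data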
Target sequence (Q99873 whole entry, looked up): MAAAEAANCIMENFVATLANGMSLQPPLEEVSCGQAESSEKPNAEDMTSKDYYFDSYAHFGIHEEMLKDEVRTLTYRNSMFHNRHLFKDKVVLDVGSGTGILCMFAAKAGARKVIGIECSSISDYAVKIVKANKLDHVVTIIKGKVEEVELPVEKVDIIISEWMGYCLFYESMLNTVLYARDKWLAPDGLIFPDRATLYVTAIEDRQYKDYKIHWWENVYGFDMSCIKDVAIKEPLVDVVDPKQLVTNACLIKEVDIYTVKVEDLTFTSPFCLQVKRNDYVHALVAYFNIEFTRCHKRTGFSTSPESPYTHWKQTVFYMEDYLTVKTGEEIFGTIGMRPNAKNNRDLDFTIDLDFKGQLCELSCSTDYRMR
TLR4 MyD88 comp = inhibitors of human TLR4-MyD88 binding | O00206+Q99836 | HeLa CL3-4 TLR4/MyD88 BLA complementation, FRET ratio | inhibition, % at 8.4 µM | hit rate 0.18% among 200,000 | AID 861; in the data active = inhibition above about 25%;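 also: 0% = vehicle and 100% = reference inhibitor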
ABHD5-PLIN5 inh = inhibitors of human ABHD5-perilipin-5 interaction; Q00G26+Q8WTS1; hit rate 0.78% among 360,000; inhibition, % at 4 µM; Split G. princeps luciferase complementation, luminescence, 4 h;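 active = inhibition above the mean inhibition across every tested compound plus 3 SD, cut at about 22% in these data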;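 also: 0% = DMSO only wells and the 100% control is not disclosed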
Granule exo inh = blocks lytic granule exocytosis | TALL-104 LAMP-1 surface exposure, flow cytometry; cells stimulated with thapsigargin and PMA | inhibition, % at 10 µM | hit rate 0.66% among 360,000;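 active = inhibition above about 55%, limit read from the data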
NOD2-RIPK2 inh = blocks binding of human NOD2 to RIPK2; CHO BLA complementation NOD2-RIPK2, CCF4 ratio; hit rate 0.38% among 360,000; O43353; inhibition, % at 4.98 µM; in the data active = inhibition above about 21%;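 also: 0% = vehicle only and 100% = reference blocker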
TLR9-MyD88 inh = blocks human TLR9 binding to MyD88; CHO BLA complementation TLR9-MyD88, CCF4 FRET ratio; inhibition, % at 4.98 µM; Q9NR96+Q99836; hit rate 0.21% among 340,000; AID 504734;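 active = inhibition above the mean over all tested compounds plus 3 SD, cut at about 21% in these data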;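 also: 0% = DMSO only wells and 100% = clavulanate BLA inhibitor control wells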
PRMT1 confirm = PRMT1 (human) inhibition, FP confirmation; recombinant His-PRMT1, activity-based probe fluorescence polarization; shares compounds with PRMT1 inh; inhibition, % at 2.79 µM; hit rate 42% among 3,300;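 active = mean inhibition across replicates above the hit cutoff derived for the earlier primary screen, cut at about 22% in these data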
Numbers without * were called inactive. Most compounds without a hit are left out; they make up all but 2.6% or so of the library.

CCn1c(-c2ccccc2)c[nH]c1=S was read as PRMT1 inh 1.2, TLR4 MyD88 comp 1.6, ABHD5-PLIN5 inh 3.3, Granule exo inh 0.9, NOD2-RIPK2 inh -17.0 and TLR9-MyD88 inh 8.0.
`O=C(c1ccoc1)N1CCN(c2cc(-c3ccco3)nc3cc(-c4ccco4)nn23)CC1` gave PRMT1 inh 33.9* and PRMT1 confirm -0.7.
`Nc1ccn([C@@H]2O[C@H](C(=O)N3CCN(C(=O)N4CCCCC4)CC3)[C@@H](O)[C@H]2O)c(=O)n1` gave PRMT1 inh 0.7.
For CCCCCC[N+](C)(C)CCSSCC[N+](C)(C)CCCCCC the results were PRMT1 inh 90.6*, ABHD5-PLIN5 inh -24.3, Granule exo inh 3.3, NOD2-RIPK2 inh -6.3, TLR9-MyD88 inh -3.8 and PRMT1 confirm 55.6*.
Screening Cc1ccc2c(c1)-c1c(cnn1CC(=O)N(Cc1ccco1)C1CCCCC1)CO2 returned PRMT1 inh 0.7, TLR4 MyD88 comp -0.3, ABHD5-PLIN5 inh 0.6, Granule exo inh 13.5, NOD2-RIPK2 inh 8.4 and TLR9-MyD88 inh 9.2.
Cc1nc2c([nH]1)C1(CCN(Cc3ccccc3)CC1)C(C#N)=C(N)O2 was read as PRMT1 inh 42.1*, TLR4 MyD88 comp -7.5, ABHD5-PLIN5 inh -4.4, Granule exo inh 1.5, NOD2-RIPK2 inh 11.6, TLR9-MyD88 inh 0.0 and PRMT1 confirm 1.6.
NC(=O)CCC(NC(=O)c1ccc(Cl)cc1)C(=O)O (stereo not given) was read as PRMT1 inh 51.6*, TLR4 MyD88 comp 18.0, ABHD5-PLIN5 inh 3.9, Granule exo inh -2.6, NOD2-RIPK2 inh -8.5, TLR9-MyD88 inh -10.6 and PRMT1 confirm -7.3.
CCCCCSc1nncc(=O)[nH]1 was read as PRMT1 inh 1.1, TLR4 MyD88 comp -1.3, ABHD5-PLIN5 inh 8.9, Granule exo inh 0.0, NOD2-RIPK2 inh -4.7 and TLR9-MyD88 inh 0.0.
`Cc1ccc(S(=O)(=O)N2CCN(C(=O)CN3CCN(c4ccc(O)cc4)CC3)CC2)cc1` gave PRMT1 inh 33.6*, ABHD5-PLIN5 inh 5.6, Granule exo inh 5.1, NOD2-RIPK2 inh 1.9, TLR9-MyD88 inh -3.0 and PRMT1 confirm 6.9.
For C=CCN1C(=O)[C@@H](CC(=O)NCc2cccc(C(F)(F)F)c2)[C@]2(C(=O)OCC)CCCCC/C=C/12 the results were PRMT1 inh 2.6.
For CCOC(=O)C1CCCN(S(=O)(=O)c2cc3c(cc2Cl)NC(=O)CO3)C1 (stereo not given) the results were PRMT1 inh 34.1*, ABHD5-PLIN5 inh -17.1, Granule exo inh 1.5, NOD2-RIPK2 inh -10.6, TLR9-MyD88 inh 4.0 and PRMT1 confirm 7.8.
For Cc1cc(NC(=O)CSc2nc3ccsc3c(=O)n2Cc2ccccn2)n[nH]1 the results were PRMT1 inh 18.2, TLR4 MyD88 comp -5.0, ABHD5-PLIN5 inh -10.3, Granule exo inh -2.1, NOD2-RIPK2 inh -8.1 and TLR9-MyD88 inh -3.5.
Cc1ccc(S(=O)(=O)/N=C2/NC(=O)/C(=C\c3ccco3)S2)cc1 was read as PRMT1 inh 28.1*, TLR4 MyD88 comp -4.4, ABHD5-PLIN5 inh 4.3, Granule exo inh -1.4, NOD2-RIPK2 inh -0.7, TLR9-MyD88 inh -11.1 and PRMT1 confirm 5.8.
N#Cc1ccc(-c2ccccc2)nc1SCC(=O)c1cc2ccccc2oc1=O was read as PRMT1 inh 34.5*, TLR4 MyD88 comp -0.8, ABHD5-PLIN5 inh -2.2, Granule exo inh 2.8, NOD2-RIPK2 inh 7.7, TLR9-MyD88 inh 8.1 and PRMT1 confirm 8.0.
`Cc1nnc2n(c1=O)N=C(c1ccc(Cl)cc1)CS2` gave PRMT1 inh 55.7*, TLR4 MyD88 comp 8.9, ABHD5-PLIN5 inh -11.4, Granule exo inh -3.6, NOD2-RIPK2 inh 1.9, TLR9-MyD88 inh -5.8 and PRMT1 confirm 57.1*.
Cc1nc2ccc(S(=O)(=O)NCC(=O)NCc3ccc4c(c3)OCO4)cc2s1 was read as PRMT1 inh 48.7*, TLR4 MyD88 comp 3.1, ABHD5-PLIN5 inh -4.9, Granule exo inh -2.5, NOD2-RIPK2 inh -7.6, TLR9-MyD88 inh -1.4 and PRMT1 confirm 0.8.
Screening CC1(C)CC(=O)C2=C(C1)Nc1ccccc1NC2 returned PRMT1 inh 25.0*, TLR4 MyD88 comp 0.8, ABHD5-PLIN5 inh -6.9, Granule exo inh -1.3, NOD2-RIPK2 inh 5.7, TLR9-MyD88 inh 1.5 and PRMT1 confirm -0.4.
Screening S=c1[nH]nc(COc2ccc(Cl)cc2)n1-c1ccccc1 returned PRMT1 inh 15.0, ABHD5-PLIN5 inh -10.3, Granule exo inh -6.8, NOD2-RIPK2 inh -3.5 and TLR9-MyD88 inh -4.2.
Screening NC(=O)[C@@H]1CCCN1C(=O)[C@H]1O[C@@H](n2ccc(N)nc2=O)[C@H](O)[C@@H]1O returned PRMT1 inh -1.8.
O=C(NCCCN1CCN(Cc2ccccc2Cl)CC1)Nc1ccccc1 was read as PRMT1 inh -1.8, TLR4 MyD88 comp 5.8, ABHD5-PLIN5 inh -2.3, Granule exo inh 0.5, NOD2-RIPK2 inh -10.1 and TLR9-MyD88 inh -7.6.
For Cc1c(Cl)cccc1NC(=S)NCc1ccccc1 the results were PRMT1 inh 0.9, TLR4 MyD88 comp -11.9, ABHD5-PLIN5 inh -4.5, Granule exo inh 2.9, NOD2-RIPK2 inh -3.2 and TLR9-MyD88 inh -4.4.
O=C1CCCC2=C1C1(CCCC1)N=C(Nc1nc3cc(Br)ccc3o1)N2 was read as PRMT1 inh 3.5.
For O=C(CN1CCN(c2ccc(O)cc2)CC1)NC(c1ccccc1)c1ccccc1 the results were PRMT1 inh 25.3*, TLR4 MyD88 comp -12.9, ABHD5-PLIN5 inh 6.4, Granule exo inh -4.5, NOD2-RIPK2 inh -1.1, TLR9-MyD88 inh -1.8 and PRMT1 confirm 7.9.
CCc1cc(C(=O)Nc2ccc(OC)nc2)sc1C was read as PRMT1 inh 26.4*, ABHD5-PLIN5 inh -1.4, Granule exo inh 1.2, NOD2-RIPK2 inh -3.5, TLR9-MyD88 inh -4.0 and PRMT1 confirm 6.7.
For COc1cc2c(cc1OC)CSC1C(=O)N(C)C(SC2)C(=O)N1C the results were PRMT1 inh 2.7.
For COc1ccc(/C(C)=N/Nc2cccc(C(=O)O)c2)cc1OC the results were PRMT1 inh 1.6, TLR4 MyD88 comp -0.4, ABHD5-PLIN5 inh -5.4, Granule exo inh -1.7, NOD2-RIPK2 inh 3.3 and TLR9-MyD88 inh 8.6.
For CC(=O)Nc1ccc(SC(Sc2ccc(NC(C)=O)cc2)c2ccccc2)cc1 the results were PRMT1 inh 29.0*, ABHD5-PLIN5 inh -0.3, Granule exo inh 1.7, NOD2-RIPK2 inh -2.4, TLR9-MyD88 inh 2.9 and PRMT1 confirm 21.7*.
Screening COc1ccc(S[C@]2(C(=O)N3CCN(C(C)=O)CC3)CC(=O)N(C(=O)c3ccccc3)[C@@H]2c2ccc(OC)cc2)cc1 returned PRMT1 inh 83.2* and PRMT1 confirm 82.1*.
